Measurements from the supplement of paper PMC4723716.
± gives the uncertainty stated by the source. In all, about 9,900 compounds were measured (“viability index relative to DMSO control”: median about 1, lowest 2% from about 0.85 on). The list comes from a sample in which the lowest values are over-represented; it also holds similar structures and randomly drawn compounds.

System: Plasmodium falciparum NF54 stage V gametocytes
Experiment: viability index relative to DMSO control (fraction); higher = less gametocyte killing
Conditions: 2.5 µM, incubation time: 72 h
Procedure, shortened: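 P. falciparum NF54 stage V gametocytes (serum-free medium, 0.75% gametocytemia, 1.25% hematocrit) were exposed to compound at 2.5 µM for 72 hr at 37°C under low oxygen, then stained with MitoTracker Red CMXRos and saponin for one to two hours. Red particles of 20–70 µm2 in one field per well were counted, and the viability index is that count scaled to the plate mean of solvent-only wells.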

[1] = library set: Broad Institute DOS
[2] = library set: Broad Institute Blood Stage

| SMILES | viability index [1] | viability index [2] |
| --- | --- | --- |
| O=C(c1cnccn1)N1CC(=O)N2[C@H](CO)[C@@H](c3ccc(-c4cccc(F)c4)cc3)[C@@H]2C1 | 0.99 ± 0.047 | – |
| CC(C)[C@H]1C(=O)N[C@H](c2cccc(Cl)c2)C/C=C/C[C@H](C)Oc2ccccc2C(=O)N1C.CC(C)[C@H]1C(=O)N[C@H](c2cccc(Cl)c2)C/C=C\C[C@H](C)Oc2ccccc2C(=O)N1C | 0.9865 ± 0.0032 | – |
| COc1ccc2c3c([C@@H](CO)N(C[C@]33CCN(CC3)S(C)(=O)=O)C(=O)CN(C)C)n(C)c2c1 | 0.956 ± 0.029 | – |
| N#Cc1ccc(-c2ccc([C@H]3[C@@H](CO)N4C(=O)CNC[C@@H]34)cc2)cc1 | 0.965 ± 0.1 | – |
| N#Cc1cccc(-c2ccc3c(c2)[C@@H]2[C@@H](CCN2S(=O)(=O)c2ccc(F)cc2)[C@@H](CO)N3)c1 | 0.855 ± 0.011 | – |
| COc1ccc(S(=O)(=O)Nc2ccc3c(c2)C(=O)N([C@@H](C)CO)C[C@@H](C)[C@@H](CN(C)Cc2ccc(C(F)(F)F)cc2)OCCCC[C@H](C)O3)cc1 | 0.994 ± 0.023 | – |
| C[C@H](CO)N1C[C@H](C)[C@@H](CN(C)C(=O)Nc2ccccc2F)Oc2cc(Br)ccc2S1(=O)=O | 1.01 ± 0.02 | – |
| C[C@H]1CN([C@@H](C)CO)C(=O)c2cc(C#Cc3ccccc3)cnc2O[C@@H]1CN(C)C(=O)c1ccccc1 | 0.919 ± 0.071 | – |
| O=S(=O)(c1cccc(F)c1)N1[C@@H]2CNC[C@H]1[C@H]2c1ccc(-c2ccccc2F)cc1 | 1.06 ± 0.051 | – |
| Cc1cc(C(=O)Nc2ccc3c(c2)C(=O)N(C)[C@H]2CC[C@H](CC(=O)O)O[C@@H]2CO3)no1 | 0.927 ± 0.12 | – |
| Cc1noc(C)c1S(=O)(=O)N(C)C[C@@H]1OCCCC[C@H](C)Oc2ccc(NC(=O)CCC(F)(F)F)cc2C(=O)N([C@@H](C)CO)C[C@H]1C | 1.03 ± 0.09 | – |
| O=C(Nc1cccc(F)c1)N1CCCCN2[C@@H](CO)[C@H](c3ccc(C#Cc4cccnc4)cc3)[C@@H]2C1 | 1.05 ± 0.075 | – |
| CCS(=O)(=O)N1C[C@@]2(C1)CN(CC1CCOCC1)[C@H](CO)c1c2c2ccc(OC)cc2n1C | 0.985 ± 0.037 | – |
| O=C(C[C@H]1C[C@@H]2c3cc(NC(=O)Nc4ccccc4)ccc3O[C@@H]2[C@H](CO)O1)NCc1ccccc1 | 1.06 ± 0.03 | – |
| O=C(N[C@H]1C=C[C@@H](CC(=O)N2CCN(c3ccccc3)CC2)O[C@H]1CO)c1ccccc1 | 1.04 ± 0.087 | – |
| OC[C@@H]1[C@H](c2ccc(C3=CCCC3)cc2)[C@H]2CN(Cc3ccncc3)CCCCN12 | 1.05 ± 0.068 | – |
| CCc1csc(N2[C@H](CO)[C@H](c3ccccc3)[C@@H]2CNC)n1 | 0.372 ± 0.18 | – |
| COc1ccc2c3c([C@H](CO)N(C[C@]33CN(Cc4ccccc4F)C3)C(=O)Nc3ccc(F)cc3)n(C)c2c1 | 1 ± 0.091 | – |
| C[C@H]1CN([C@@H](C)CO)C(=O)c2c(c3ccccc3n2C)-c2ccccc2CO[C@H]1CN(C)S(=O)(=O)c1ccc(Cl)cc1 | – | 0.738 ± 0.023 |
| C[C@@H](NC(=O)[C@@H]1[C@@H](CO)[C@@H]2Cn3c(ccc(-c4ccccc4)c3=O)[C@@H]2N1C)c1ccccc1 | 1.05 ± 0.015 | – |
| COc1ccc(NC(=O)N2CC[C@@]3(CC2)CN([C@@H](CO)c2c3c3ccc(OC)cc3n2C)C(=O)C2CCC2)cc1 | 0.897 ± 0.041 | – |
| Cc1ccc(S(=O)(=O)N(C)C[C@H]2Oc3cc(C#CC4CCCC4)ccc3S(=O)(=O)N([C@@H](C)CO)C[C@@H]2C)cc1 | 0.705 ± 0.12 | – |
| C[C@H](CO)N1C[C@H](C)[C@@H](CN(C)Cc2ccc(Oc3ccccc3)cc2)OCc2ccccc2-c2ccccc2C1=O | 0.801 ± 0.016 | – |

| SMILES | viability index [1] | viability index [2] |
| --- | --- | --- |
| CO[C@H]1CC[C@@H]2CCOc3c(C#N)cccc3C(=O)N(C)C[C@@H](OC)[C@@H](C)C(=O)N(C)C[C@@H]1O2 | 1 ± 0.023 | – |
| CN(C)C(=O)c1cccc(-c2ccc([C@@H]3[C@H]4CN(C(=O)C5CCC5)CC(=O)N4[C@H]3CO)cc2)c1 | 0.9976 ± 0.0084 | – |
| COc1ccc(S(=O)(=O)N(C)C[C@@H]2Oc3ccc(NC(=O)Nc4ccc(C(F)(F)F)cc4)cc3C(=O)N([C@H](C)CO)C[C@H]2C)cc1 | 0.957 ± 0.08 | – |
| COc1cccc(C#Cc2ccc([C@H]3[C@@H](CO)N4C(=O)CN(C(=O)c5ccccc5)C[C@H]34)cc2)c1 | – | 0.754 ± 0.074 |
| Cc1ccccc1S(=O)(=O)N1C[C@@H]2N[C@H](C1)[C@@H]2c1ccc(-c2cccc(C#N)c2)cc1 | 0.903 ± 0.018 | – |
| C[C@H]1CN([C@@H](C)CO)C(=O)c2cc(N(C)C)ccc2O[C@@H]1CN(C)CC1CCCCC1 | 1.01 ± 0.12 | – |
| N#Cc1ccc(-c2ccc([C@@H]3[C@@H]4CN(S(=O)(=O)Cc5ccccc5)C[C@H]3N4)cc2)cc1 | 0.976 ± 0.037 | – |
| O=C(NCC[C@@H]1CC[C@@H](NS(=O)(=O)Cc2ccccc2)[C@@H](CO)O1)C1CCCCC1 | 0.968 ± 0.15 | – |
| O=C(C[C@@H]1C=C[C@@H](NC(=O)c2ccc3c(c2)OCO3)[C@@H](CO)O1)NC1Cc2ccccc2C1 | 0.963 ± 0.11 | – |
| O=C(NCc1ccccc1)[C@H]1[C@H](CO)[C@H]2Cn3c(cccc3=O)[C@@H]1N2C(=O)Cc1ccccn1 | 1.01 ± 0.015 | – |
| C[C@@H]1CN([C@@H](C)CO)C(=O)c2cccc(NC(=O)Nc3ccccc3)c2O[C@@H]1CN(C)C(=O)Nc1ccc(F)cc1 | – | 0.727 ± 0.041 |
| C[C@H]1CN([C@@H](C)CO)S(=O)(=O)c2ccc(-c3ccncc3)cc2O[C@H]1CN(C)S(C)(=O)=O | 1.023 ± 0.0035 | – |
| CN1C(=O)c2cc(NC(=O)c3cnccn3)ccc2OC[C@@H]2O[C@H](CC(=O)N[C@@H]3CCN(Cc4ccccc4)C3)CC[C@H]21 | 1.05 ± 0.031 | – |
| O=C(C1CCOCC1)N1C[C@@H]2[C@H](c3ccccc31)[C@@H](CO)N2C(=O)Cc1ccccn1 | 1.06 ± 0.053 | – |
| C[C@@H]1CN([C@H](C)CO)C(=O)c2cc(NS(=O)(=O)c3ccccc3)ccc2O[C@@H](C)CCCCO[C@@H]1CN(C)C(=O)C1CCCCC1 | 1.01 ± 0.13 | – |
| C[C@@H]1CN([C@H](C)CO)C(=O)Cc2cc(NC(=O)c3ccncc3)ccc2O[C@H]1CN(C)C(=O)Nc1ccc(F)cc1 | 0.944 ± 0.12 | – |
| COc1ccc(NC(=O)Nc2cccc3c2O[C@@H](CN(C)Cc2ccc(C(=O)O)cc2)[C@@H](C)CN([C@@H](C)CO)C3=O)cc1 | 0.95 ± 0.17 | – |
| C[C@@H]1CN([C@H](C)CO)C(=O)c2cccc(NC(=O)Nc3ccc(F)cc3)c2O[C@H]1CN(C)S(=O)(=O)c1ccc(Cl)cc1 | 0.92 ± 0.22 | – |
| C[C@@H]1CN([C@@H](C)CO)C(=O)c2cc(C#Cc3ccccc3)cnc2O[C@@H]1CN(C)C(=O)c1ccccc1 | 1.08 ± 0.028 | – |
| Cc1ccc(S(=O)(=O)N(C)C[C@@H]2Oc3cc(C#CC4CCCC4)ccc3S(=O)(=O)N([C@H](C)CO)C[C@H]2C)cc1 | 0.766 ± 0.091 | – |
| Cc1noc(C)c1NC(=O)N1C[C@@H](O)COC[C@H]2O[C@@H](CC(=O)N[C@@H]3CCN(Cc4ccccc4)C3)CC[C@@H]21 | 0.994 ± 0.052 | – |
| COc1ccc2c3c([C@@H](CO)N(C[C@]33CCN(CC3)C(=O)Nc3cccc(F)c3)C(=O)C3CC3)n(C)c2c1 | – | 0.807 ± 0.036 |
| COc1ccc2c3c([C@@H](CO)N(Cc4ccncc4)C[C@]33CN(C3)C(=O)Nc3cccc(F)c3)n(C)c2c1 | 1 ± 0.16 | – |

| SMILES | viability index [1] | viability index [2] |
| --- | --- | --- |
| CCCN(C)C[C@@H]1Oc2cc(/C=C/c3ccccc3)ccc2S(=O)(=O)N([C@@H](C)CO)C[C@H]1C | 1.102 ± 0.0059 | – |
| C[C@@H]1CN([C@H](C)CO)C(=O)CCCn2nncc2CO[C@@H]1CN(C)S(=O)(=O)c1ccc2c(c1)OCCCO2 | 1.025 ± 0.0016 | – |
| O=C(C[C@H]1CC[C@H]2[C@@H](COC[C@H](O)CN2Cc2nccs2)O1)N1CCC(Cc2ccccc2)CC1 | 1.03 ± 0.078 | – |
| O=C(Nc1ccccc1F)N1CCCCN2[C@H](CO)[C@@H](c3ccc(/C=C/c4ccccc4)cc3)[C@H]2C1 | 0.859 ± 0.037 | – |
| O=C(C1CCC1)N1C[C@@H]2N[C@H](C1)[C@H]2c1ccc(/C=C/c2ccccc2)cc1 | 1.02 ± 0.042 | – |
| O=C(C[C@H]1CC[C@@H](NC(=O)C2CC2)[C@H](CO)O1)Nc1ccccc1 | 0.839 ± 0.19 | – |
| Cc1ccc(S(=O)(=O)N(C)C[C@H]2Oc3cc(C#CC4CCCC4)ccc3S(=O)(=O)N([C@H](C)CO)C[C@H]2C)cc1 | 0.8771 ± 0.0037 | – |
| C[C@H]1CN([C@@H](C)CO)C(=O)c2c(c3ccccc3n2C)-c2ccccc2CO[C@H]1CN(C)C | 1.04 ± 0.052 | – |
| CCC(=O)N1[C@H](CO)[C@@H]2c3ccccc3N(C(=O)c3cnccn3)C[C@@H]21 | 0.908 ± 0.3 | – |
| O=C(C1CCOCC1)N1[C@H](CO)[C@@H](c2ccccc2)C12CN(Cc1cccc(Cl)c1)C2 | 1.1 ± 0.062 | – |
| C[C@H](CO)N1C[C@H](C)[C@H](CN(C)S(=O)(=O)c2ccc([N+](=O)[O-])cc2)OCc2ccccc2-c2c(n(C)c3ccccc23)C1=O | 0.969 ± 0.015 | – |
| C[C@H]1CCCCO[C@H](CN(C)C(=O)Nc2ccc(C(F)(F)F)cc2)[C@@H](C)CN([C@@H](C)CO)C(=O)c2cc(NS(=O)(=O)c3cn(C)cn3)ccc2O1 | 1.01 ± 0.013 | – |
| Cc1ccc(OC(=O)N(C)C[C@@H]2OCc3ccccc3-c3ccccc3C(=O)N([C@@H](C)CO)C[C@H]2C)cc1 | 0.88 ± 0.0063 | – |
| CC(C)CC#Cc1ccc([C@H]2[C@H](CO)N3CCCCN(C(=O)Nc4ccccc4)C[C@@H]23)cc1 | 0.935 ± 0.034 | – |
| COc1cccc(C#Cc2ccc([C@@H]3[C@H](C#N)N(C(=O)c4ccccn4)[C@H]3CO)cc2)c1 | 0.929 ± 0.051 | – |
| COc1ccccc1C#Cc1ccc([C@H]2[C@@H](C#N)N(C(=O)C3CCCCC3)[C@H]2CO)cc1 | – | 0.345 ± 0.087 |
| COc1ccc(NC(=O)N(C)C[C@H]2Oc3c(NC(=O)CCCCCC(=O)Nc4ccccc4N)cccc3C(=O)N([C@@H](C)CO)C[C@@H]2C)cc1 | 0.991 ± 0.081 | – |
| CN(C[C@H]1N[C@@H](CO)[C@H]1c1ccc(-c2ccc(F)cc2)cc1)C(=O)C1CCC1 | 0.971 ± 0.025 | – |
| C[C@H](CO)N1C[C@H](C)[C@H](CN(C)S(=O)(=O)c2ccc(C#N)cc2)OCc2ccccc2-c2c(n(C)c3ccccc23)C1=O | – | 1.01 ± 0.03 |
| C[C@@H]1CN([C@@H](C)CO)C(=O)c2c(c3ccccc3n2C)-c2ccccc2CO[C@H]1CN(C)S(=O)(=O)c1ccc([N+](=O)[O-])cc1 | 0.93 ± 0.086 | – |
| COc1ccc(C#Cc2ccc([C@@H]3[C@@H](CO)N4CCCCN(C(=O)Nc5cccc(F)c5)C[C@H]34)cc2)cc1 | – | 0.654 ± 0.049 |
| Cc1ccc(S(=O)(=O)N2CC[C@@H]3[C@@H](CO)Nc4ccc(-c5cccc(C(=O)N(C)C)c5)cc4[C@@H]32)cc1 | 0.837 ± 0.012 | – |
| O=C(CC1CC1)N1CC[C@@H]2[C@H]1c1cc(-c3ccc(F)cc3)ccc1N[C@@H]2CO | 1.046 ± 0.009 | – |
